Consider twelve compounds from PubChem BioAssay (EPA / NIEHS).

Where “and” joins values, the source holds several entries; their conditions need not be identical. Identical values can stand only once. Records with an inconclusive call do not appear. Calls of active or inactive are those of the source. The calls were made as follows, unless noted: active = hit-call score of the fitted dose curve at least 0.9, where 1 is the maximum; inconclusive = response in the unintended direction; inactive = score below 0.9.

Assay [1] has as its target PGR (gene 5241) (UniProt P06401). As to the kind of experiment: TOX21_PR_BLA_Followup_Antagonist_ratio: Tox21 HEK293 Progesterone Receptor (PR) Antagonism Beta-lactamase Follow-Up Assay, Ratio (AID 2283934). An outline of the steps: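 PR-UAS-bla HEK293T cells in medium with 2% charcoal-stripped FBS were treated with compounds plus 1 nM (final) promegestone (R5020) for 16 hr at 37C. LiveBLAzer B/G FRET substrate was then added for 2 h at room temperature; signal is cleaved/uncleaved substrate ratio versus DMSO.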

The nature of assay [2]: TOX21_PR_BLA_Followup_Agonist_viability: Viability Assessment in the Tox21 HEK293 Progesterone Receptor (PR) Agonism Beta-lactamase Follow-Up Assay (AID 2283935).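 Also: signal loss means lower viability so actives are cytotoxic.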 An outline of the steps: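 PR-UAS-bla HEK293T cells in 2% charcoal-stripped FBS medium, compound added after 6 hr plating, 16 hr at 37C/5% CO2. After bla FRET read, CellTiter-Glo added; luminescence read after 30 min at room temperature; signal loss marks cytotoxicity.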

Assay [3] is described as follows: TOX21_PR_BLA_Followup_Antagonist_viability: Viability Assessment in the Tox21 HEK293 Progesterone Receptor (PR) Antagonism Beta-lactamase Follow-Up Assay (AID 2283936).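 Also: hits lower the luminescence signal meaning cytotoxicity.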 An outline of the steps:
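PR-UAS-bla HEK293T cells (3,000/well, 2% charcoal-stripped FBS) given compound plus R5020 agonist, 16 h at 37C. CellTiter-Glo added after bla read, 30 min at room temperature; luminescence loss indicates cytotoxicity.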

Assay [4] concerns the target PGR (gene 5241) (UniProt P06401). As to the kind of experiment: TOX21_PR_LUC_Followup_Antagonist: Tox21 HEK293 Progesterone Receptor (PR) Antagonism Luciferase Follow-Up Assay (AID 2283938).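 Also: curve fitted upward as signal gain over DMSO baseline despite antagonist label.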 An outline of the steps:
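HEK293-PR-A-luc cells, 3,000/well, preincubated 5 h at 37C before compound addition in DMSO; 16 h compound exposure at 37C. ONE-Glo luciferase luminescence read after 30 min at room temperature, fitted relative to DMSO baseline.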

Assay [5] has as its system Sodium/Iodide Symporter (NIS), SLC5A5 (gene 6528). As to the kind of experiment: CPHEA_Stoker_NIS_Inhibition_RAIU: CPHEA's Radioactive Iodide Uptake (RAIU) Assay for Sodium/Iodide Symporter (NIS) Inhibition, Stoker and Laws Labs (AID 2283841). An outline of the steps: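 hNIS-HEK293T-EPA cells incubated 2 h at room temperature with compound (0.001–100 uM, 0.5% DMSO) and 329 pM final 125I in HBSS/10 mM HEPES, pH 7.4. Intracellular 125I counted; normalised to DMSO maximal uptake, triplicate, three biological replicates.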

Assay [6] in a line: CPHEA_Stoker_NIS_Cytotoxicity: Cytotoxicity Assessment for CPHEA's Radioactive Iodide Uptake (RAIU) Assay for Sodium/Iodide Symporter (NIS) Inhibition, Stoker and Laws Labs (AID 2283897).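 As to AC50: active means loss of ATP signal versus DMSO meaning cytotoxicity.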 An outline of the steps:
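hNIS-HEK293T-EPA cells, human NIS expressed in HEK293T, treated 2 h with chemicals (0.001–100 uM, 0.5% final DMSO). ATP content read by CellTiter-Glo luminescence; loss of signal analysed relative to DMSO.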

The nature of assay [7]: TOX21_PR_LUC_Followup_Antagonist_viability: Viability Assessment in the Tox21 HEK293 Progesterone Receptor (PR) Antagonism Luciferase Follow-Up Assay (AID 2283940). An outline of the steps: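 HEK293-PR-A-luc cells, precultured 5 days in assay medium with 10% charcoal-stripped FBS, were seeded at 3,000 cells/well, treated with compounds in DMSO for 16 h at 37C, and viability was read as cellular ATP by CellTiter-Glo luminescence.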

The target in assay [8] is Nuclear receptor subfamily 1 group I member 2 (Mus musculus) (UniProt O54915). As to the kind of experiment: ATG_mPXR_XSP2: Attagene TRANS-FACTORIAL Multi-Species (XSP1) HepG2 Assay for mouse Pregnane X Receptor (PXR) (AID 2283831). An outline of the steps:
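HepG2 cells transiently transfected with GAL4-UAS reporter units expressing chimeric NR-Gal4 proteins; 24 h compound exposure. Reporter mRNA quantified by RT-PCR and capillary electrophoresis fluorescence; gain of signal fitted against DMSO.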

Assay [9] addresses zebrafish Thyroid Hormone Receptor alpha (TRa), thraa (gene 30670) (UniProt Q98867). Put plainly: ATG_zfTRa_XSP2: Attagene TRANS-FACTORIAL Multi-Species (XSP1) HepG2 Assay for zebrafish Thyroid Hormone Receptor alpha (TRa) (AID 2283832).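 Also: actives raise zebrafish TRa-Gal4 reporter transcript above DMSO baseline.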 An outline of the steps:
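HepG2 cells transiently transfected with multiplexed GAL4-UAS reporter units expressing chimeric NR-Gal4 proteins; 24 h after dosing, reporter mRNA measured by RT-PCR, FAM labelling, HpaI digestion and capillary electrophoresis; gain of signal versus DMSO baseline.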

The test system of assay [10] is zebrafish Peroxisome Proliferator-activated Receptor gamma (PPARg), gene 557037. Put plainly: ATG_zfPPARg_XSP2: Attagene TRANS-FACTORIAL Multi-Species (XSP2) HepG2 Assay for zebrafish Peroxisome Proliferator-activated Receptor gamma (PPARg) (AID 2283833).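 Also: actives increase reporter signal over DMSO so AC50 reflects activation.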 In short, it runs like this: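 HepG2 cells transiently transfected with multiplexed GAL4-UAS reporter units expressing chimeric NR-Gal4 receptors, dosed 24 h. Reporter mRNA quantified by RT-PCR, fluorescent labelling, HpaI digestion and capillary electrophoresis; gain of signal fitted against DMSO.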

Assay [11] deals with turtle Thyroid Hormone Receptor, alpha (TRa), gene 101949057. Put plainly: ATG_trTRa_XSP2: Attagene TRANS-FACTORIAL Multi-Species (XSP1) HepG2 Assay for turtle Thyroid Hormone Receptor, alpha (TRa) (AID 2283834).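 Also: hits raise reporter mRNA over the DMSO baseline so AC50 marks activators.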 In short, it runs like this:
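HepG2 cells transiently transfected with GAL4-UAS reporter units for chimeric turtle TRa-Gal4; mRNA measured 24 h after dosing by RT-PCR and capillary electrophoresis fluorescence, gain of signal fitted against DMSO.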

Assay [12] is described as follows: ATG_M_61_XSP2: Attagene TRANS-FACTORIAL Multi-Species (XSP2) HepG2 Assay for M61 Transcription Factor (Internal Marker) (AID 2283835; active = hit-call score of the fitted dose curve at least 0.9, where 1 is the maximum; inactive = score below 0.9;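 also: reporter mRNA of an internal background marker read by RT-PCR and capillary electrophoresis; active means a rise in signal above the DMSO baseline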). An outline of the steps:
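HepG2 cells transiently transfected with multiple GAL4-UAS reporter units; 3 nM 6-alpha-fluorotestosterone and 1.5 nM norgestrel present to stimulate androgen receptor. After 24 h compound exposure, reporter mRNA measured by RT-PCR and capillary electrophoresis fluorescence, gain-of-signal versus DMSO baseline.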

The target in assay [13] is zebrafish Thyroid Hormone Receptor beta (TRb), thrb (gene 30607) (UniProt Q9PVE4). Put plainly: ATG_zfTRb_XSP2: Attagene TRANS-FACTORIAL Multi-Species (XSP1) HepG2 Assay for zebrafish Thyroid Hormone Receptor beta (TRb) (AID 2283836). An outline of the steps:
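HepG2 cells transiently transfected with multiplexed GAL4-UAS reporter units expressing chimeric NR-Gal4 proteins; read 24 h after dosing. Reporter mRNA quantified by RT-PCR, 6-FAM labelling, HpaI digest and capillary electrophoresis; gain of signal fitted relative to DMSO.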

A short description of assay [14]: ATG_XTT_Cytotoxicity_XSP2: Cytotoxicity Assessment in the Attagene TRANS-FACTORIAL Multi-Species (XSP2) HepG2 Assay (AID 2283837). In short, it runs like this: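 HepG2 cells, transiently transfected with multiple reporter constructs, exposed to chemical for 24 h. Cell number assessed with XTT fluorescence read-out; loss of signal fitted relative to DMSO.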
The target of assay [15] is human Thyroid hormone Receptor alpha (TRa), THRA (gene 7067) (UniProt P10827). Put plainly: ATG_hTRa_XSP2: Attagene TRANS-FACTORIAL Multi-Species (XSP2) HepG2 Assay for human Thyroid hormone Receptor alpha (TRa) (AID 2283838). An outline of the steps:
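HepG2 cells transiently transfected with multiplexed GAL4-UAS reporter units and exogenous NR-GAL4 chimeras; 24 h chemical exposure with 3 nM 6-alpha-fluorotestosterone and 1.5 nM norgestrel present. Reporter mRNA measured by RT-PCR, FAM labelling, HpaI digestion, capillary electrophoresis; gain-of-signal versus DMSO.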

Assay [16] deals with frog Thyroid hormone Receptor alpha (TRa), thra-a (gene 397942) (UniProt P15204). Put plainly: ATG_frTRa_XSP2: Attagene TRANS-FACTORIAL Multi-Species (XSP2) HepG2 Assay for frog Thyroid hormone Receptor alpha (TRa) (AID 2283839). An outline of the steps: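 HepG2 transiently transfected with multiplexed GAL4-UAS reporters driven by frog TRa-Gal4 chimeras; 24 h chemical exposure. Reporter mRNA quantified by RT-PCR, FAM labelling, HpaI digestion and capillary electrophoresis; gain of signal versus DMSO.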
Chain of frog Thyroid hormone Receptor alpha (TRa), thra-a (gene 397942) (P15204 whole entry, looked up, the tested form may be a part): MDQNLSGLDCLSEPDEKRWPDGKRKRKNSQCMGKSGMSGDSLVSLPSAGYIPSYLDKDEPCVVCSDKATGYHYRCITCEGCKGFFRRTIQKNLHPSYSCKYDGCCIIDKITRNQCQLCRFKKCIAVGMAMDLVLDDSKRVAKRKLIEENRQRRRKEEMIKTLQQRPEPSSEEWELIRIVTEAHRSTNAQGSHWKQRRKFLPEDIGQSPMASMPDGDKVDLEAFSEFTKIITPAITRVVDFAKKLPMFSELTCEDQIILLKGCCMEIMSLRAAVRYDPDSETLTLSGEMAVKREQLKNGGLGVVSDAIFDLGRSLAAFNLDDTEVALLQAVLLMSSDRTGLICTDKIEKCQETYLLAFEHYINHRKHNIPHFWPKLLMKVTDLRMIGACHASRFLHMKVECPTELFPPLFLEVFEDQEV

Assay [17] concerns the target human Thyroid hormone Receptor beta (TRb), THRB (gene 7068) (UniProt P10828). As to the kind of experiment: ATG_hTRb_XSP2: Attagene TRANS-FACTORIAL Multi-Species (XSP2) HepG2 Assay for human Thyroid hormone Receptor beta (TRb) (AID 2283840).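 Also: actives raise reporter mRNA so potency reflects agonist-like gain of signal.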 In short, it runs like this: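 HepG2 transiently transfected with a multi-species panel including a human TRb–Gal4 chimera driving Gal4-UAS reporters; medium contained 3 nM 6-alpha-fluorotestosterone and 1.5 nM norgestrel. 24 h dosing; RT-PCR/capillary electrophoresis readout; positive-direction fit vs DMSO.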

Assay [18] concerns the target Thyroid hormone receptor alpha (Rattus norvegicus) + Thyroid hormone receptor beta (Rattus norvegicus) (UniProt P18113+P63059). As to the kind of experiment: TOX21_TR_LUC_GH3_Agonist_Followup: Tox21 GH3 Thyroid Hormone Receptor Agonism Luciferase Follow-Up Assay (AID 2283939). An outline of the steps:
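Rat GH3 cells (1,500/well) in serum-free assay medium, treated with 15-point series, 92 uM to 5 nM final, for 24 h at 37C. Luciferase via ONE-Glo luminescence; gain of signal fitted against DMSO, T3 positive control.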

Chain of zebrafish Thyroid Hormone Receptor alpha (TRa), thraa (gene 30670) (Q98867 whole entry, looked up, the tested form may be a part): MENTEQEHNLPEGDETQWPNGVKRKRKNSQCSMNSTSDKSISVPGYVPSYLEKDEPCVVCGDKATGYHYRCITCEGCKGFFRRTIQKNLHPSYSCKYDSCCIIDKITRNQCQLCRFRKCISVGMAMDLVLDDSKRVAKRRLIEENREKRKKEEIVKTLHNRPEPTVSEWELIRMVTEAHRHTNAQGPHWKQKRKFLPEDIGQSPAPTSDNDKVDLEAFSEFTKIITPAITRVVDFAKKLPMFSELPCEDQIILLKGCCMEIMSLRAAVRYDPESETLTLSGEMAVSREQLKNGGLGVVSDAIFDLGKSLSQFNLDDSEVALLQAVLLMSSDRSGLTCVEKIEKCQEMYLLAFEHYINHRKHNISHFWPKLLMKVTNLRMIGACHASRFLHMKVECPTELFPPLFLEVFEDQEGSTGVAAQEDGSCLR
Chain of PGR (gene 5241) (P06401 whole entry, looked up): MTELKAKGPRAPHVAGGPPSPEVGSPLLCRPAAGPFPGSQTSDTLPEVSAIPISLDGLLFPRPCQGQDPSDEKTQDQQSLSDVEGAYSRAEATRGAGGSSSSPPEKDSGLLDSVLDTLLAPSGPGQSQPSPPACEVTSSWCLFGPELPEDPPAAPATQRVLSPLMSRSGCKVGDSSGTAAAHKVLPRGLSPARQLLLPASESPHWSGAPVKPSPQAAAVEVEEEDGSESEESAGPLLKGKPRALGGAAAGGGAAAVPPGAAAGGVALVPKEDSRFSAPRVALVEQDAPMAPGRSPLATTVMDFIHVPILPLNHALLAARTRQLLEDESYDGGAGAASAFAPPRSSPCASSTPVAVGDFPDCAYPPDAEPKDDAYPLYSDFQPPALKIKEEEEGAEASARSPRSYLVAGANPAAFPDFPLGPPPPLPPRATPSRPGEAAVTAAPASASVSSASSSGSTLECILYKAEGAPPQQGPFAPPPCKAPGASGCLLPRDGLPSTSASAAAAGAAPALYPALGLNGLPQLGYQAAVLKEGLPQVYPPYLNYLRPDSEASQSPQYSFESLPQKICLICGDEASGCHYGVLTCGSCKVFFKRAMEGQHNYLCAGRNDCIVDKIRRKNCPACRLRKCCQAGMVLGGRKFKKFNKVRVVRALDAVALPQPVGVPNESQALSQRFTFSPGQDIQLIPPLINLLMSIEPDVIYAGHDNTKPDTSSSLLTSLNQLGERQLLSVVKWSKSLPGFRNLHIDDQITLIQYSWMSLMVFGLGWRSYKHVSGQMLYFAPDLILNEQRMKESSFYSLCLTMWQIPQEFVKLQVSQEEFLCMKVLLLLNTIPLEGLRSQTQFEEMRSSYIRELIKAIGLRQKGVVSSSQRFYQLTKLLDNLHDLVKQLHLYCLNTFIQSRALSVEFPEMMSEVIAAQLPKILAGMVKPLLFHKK
Chain of human Thyroid hormone Receptor alpha (TRa), THRA (gene 7067) (P10827 whole entry, looked up, the tested form may be a part): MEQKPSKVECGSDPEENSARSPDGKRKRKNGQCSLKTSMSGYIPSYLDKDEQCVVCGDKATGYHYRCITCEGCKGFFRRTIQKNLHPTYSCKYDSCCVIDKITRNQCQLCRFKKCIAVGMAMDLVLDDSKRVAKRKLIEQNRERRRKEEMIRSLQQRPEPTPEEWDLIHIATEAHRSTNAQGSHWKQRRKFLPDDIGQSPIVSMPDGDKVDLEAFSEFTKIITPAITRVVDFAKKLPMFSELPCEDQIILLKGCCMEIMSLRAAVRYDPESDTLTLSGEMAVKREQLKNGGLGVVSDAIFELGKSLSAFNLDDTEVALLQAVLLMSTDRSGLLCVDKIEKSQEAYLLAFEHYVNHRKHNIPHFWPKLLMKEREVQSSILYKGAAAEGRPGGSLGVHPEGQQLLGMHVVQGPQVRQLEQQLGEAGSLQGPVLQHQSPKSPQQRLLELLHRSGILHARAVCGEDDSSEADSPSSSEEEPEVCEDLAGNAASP
Chain of zebrafish Thyroid Hormone Receptor beta (TRb), thrb (gene 30607) (Q9PVE4 whole entry, looked up, the tested form may be a part): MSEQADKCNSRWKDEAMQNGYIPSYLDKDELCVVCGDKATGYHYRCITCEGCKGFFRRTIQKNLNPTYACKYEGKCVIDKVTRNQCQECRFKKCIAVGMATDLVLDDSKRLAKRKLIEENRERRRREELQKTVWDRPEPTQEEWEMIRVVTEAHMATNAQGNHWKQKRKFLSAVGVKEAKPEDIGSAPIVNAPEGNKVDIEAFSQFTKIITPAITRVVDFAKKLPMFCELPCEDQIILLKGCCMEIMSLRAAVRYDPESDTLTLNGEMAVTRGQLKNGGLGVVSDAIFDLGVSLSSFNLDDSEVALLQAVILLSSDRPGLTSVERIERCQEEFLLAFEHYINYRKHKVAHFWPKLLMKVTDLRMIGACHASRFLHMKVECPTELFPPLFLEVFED
Chain of Nuclear receptor subfamily 1 group I member 2 (Mus musculus) (O54915 whole entry, looked up, the tested form may be a part): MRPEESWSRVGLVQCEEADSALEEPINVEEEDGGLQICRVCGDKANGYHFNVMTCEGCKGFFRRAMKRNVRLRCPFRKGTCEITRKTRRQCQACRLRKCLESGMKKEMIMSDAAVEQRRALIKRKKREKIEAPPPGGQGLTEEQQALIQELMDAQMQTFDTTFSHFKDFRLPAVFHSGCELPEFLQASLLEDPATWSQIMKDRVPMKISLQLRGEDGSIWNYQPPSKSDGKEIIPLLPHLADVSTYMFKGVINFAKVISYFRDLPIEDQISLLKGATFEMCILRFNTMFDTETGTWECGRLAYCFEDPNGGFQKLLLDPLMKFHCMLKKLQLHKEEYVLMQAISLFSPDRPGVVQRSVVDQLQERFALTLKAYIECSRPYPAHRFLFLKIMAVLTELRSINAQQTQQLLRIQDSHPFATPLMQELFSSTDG
Chain of human Thyroid hormone Receptor beta (TRb), THRB (gene 7068) (P10828 whole entry, looked up, the tested form may be a part): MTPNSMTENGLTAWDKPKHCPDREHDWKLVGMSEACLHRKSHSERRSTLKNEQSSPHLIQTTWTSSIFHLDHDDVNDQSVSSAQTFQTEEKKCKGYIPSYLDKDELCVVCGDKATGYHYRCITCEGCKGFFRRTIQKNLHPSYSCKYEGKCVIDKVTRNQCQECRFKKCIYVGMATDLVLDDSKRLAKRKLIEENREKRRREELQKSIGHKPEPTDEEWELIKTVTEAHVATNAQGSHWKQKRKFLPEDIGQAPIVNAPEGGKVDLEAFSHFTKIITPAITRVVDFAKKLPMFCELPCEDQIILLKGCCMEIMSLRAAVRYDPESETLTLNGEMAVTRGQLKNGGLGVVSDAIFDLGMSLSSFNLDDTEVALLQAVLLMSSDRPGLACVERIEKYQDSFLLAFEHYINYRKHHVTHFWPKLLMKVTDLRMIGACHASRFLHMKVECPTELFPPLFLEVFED
Chain of Thyroid hormone receptor alpha (Rattus norvegicus) + Thyroid hormone receptor beta (Rattus norvegicus) (P63059 whole entry, looked up): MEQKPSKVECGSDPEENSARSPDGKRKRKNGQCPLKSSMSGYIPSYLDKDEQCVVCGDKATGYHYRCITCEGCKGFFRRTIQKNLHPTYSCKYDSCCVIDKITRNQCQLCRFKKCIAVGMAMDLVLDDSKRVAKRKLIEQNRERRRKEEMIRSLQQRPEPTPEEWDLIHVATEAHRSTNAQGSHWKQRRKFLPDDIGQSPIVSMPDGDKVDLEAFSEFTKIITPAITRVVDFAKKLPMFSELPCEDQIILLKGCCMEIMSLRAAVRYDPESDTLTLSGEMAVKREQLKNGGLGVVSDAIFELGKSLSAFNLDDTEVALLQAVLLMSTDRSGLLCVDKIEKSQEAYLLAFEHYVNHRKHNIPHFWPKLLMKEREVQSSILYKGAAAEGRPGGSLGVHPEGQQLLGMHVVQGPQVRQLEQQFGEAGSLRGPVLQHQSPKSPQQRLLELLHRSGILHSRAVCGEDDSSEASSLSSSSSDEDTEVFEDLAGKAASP
Chain of Thyroid hormone receptor alpha (Rattus norvegicus) + Thyroid hormone receptor beta (Rattus norvegicus) (P18113 whole entry, looked up): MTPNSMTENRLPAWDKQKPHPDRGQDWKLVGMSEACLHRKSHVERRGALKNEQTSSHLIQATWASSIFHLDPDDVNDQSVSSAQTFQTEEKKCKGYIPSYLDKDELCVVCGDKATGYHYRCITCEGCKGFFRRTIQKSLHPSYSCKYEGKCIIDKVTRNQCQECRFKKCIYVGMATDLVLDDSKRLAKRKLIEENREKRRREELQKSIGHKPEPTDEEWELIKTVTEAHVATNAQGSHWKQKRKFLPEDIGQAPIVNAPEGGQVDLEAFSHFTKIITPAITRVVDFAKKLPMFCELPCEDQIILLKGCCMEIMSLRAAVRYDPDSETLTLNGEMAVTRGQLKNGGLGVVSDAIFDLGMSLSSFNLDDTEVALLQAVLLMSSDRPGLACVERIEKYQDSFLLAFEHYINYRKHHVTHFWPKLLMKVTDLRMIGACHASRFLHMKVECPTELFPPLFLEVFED

Turning to `C[C@]12CCC(=O)C=C1CC[C@@H]1[C@@H]2C(=O)C[C@@]2(C)[C@H]1CC[C@]2(O)C(=O)CO`, the outcome (in the assay with PGR (gene 5241) [1]; in [2]; in assay [3]; with PGR (gene 5241) [4]) was inactive.
Regarding `CO[Si](OC)(OC)c1ccccc1`, the outcome in [5] and in assay [6] was inactive.
As for `O=C(C=Cc1ccccc1)OCc1ccccc1`, the outcome in assay [5] and in assay [6] was inactive.
A word on the AC50: it is the concentration giving half of the maximal activity seen. For the compound `C#CC1(O)CC[C@H]2[C@@H]3CCC4=CCCC[C@@H]4[C@H]3CC[C@@]21C` (stereo partly specified), the result (with PGR (gene 5241) [1]; in assay [2]; in assay [3]; in [7]) was inactive. The AC50 with PGR (gene 5241) [4] was 23.9 µM (active).
Turning to `Nc1ccc(-c2ccc(F)cc2)cc1`, in the assay with PGR (gene 5241) [1], the concentration at half-maximal activity (AC50) is 24.6 µM (active). Also, the call (in assay [2]; in assay [3]; in the assay with PGR (gene 5241) [4]; in [7]) was inactive.
Take `Cc1ccc(C(C)c2ccc(C)c(C)c2)cc1C`: the outcome (with PGR (gene 5241) [1]; in [2]; in [3]; with PGR (gene 5241) [4]; in [7]) was inactive.
Turning to `c1ccc2c(c1)ccc1cc3c(ccc4ccccc43)cc12`, the outcome in assay [5] and in assay [6] was inactive.
For `CCCCCCCC[N+](C)(CCCCCCCC)CCCCCCCC`, the results for the AC50 in assay [5] and in assay [6] were 10.4 µM (active) and 50 µM (active), respectively.
Take `COC(=O)c1c(C)cc(O)c(C)c1O`: the AC50 in assay [8] is 10.7 µM (active) and 27.3 µM (active). In addition, the result in assay [9], in [10], in [11], in [12], in assay [13] and in [14] was inactive. Moreover, the result in assay [15], in [16] and in assay [17] was inactive.
As to `CCCCCCC(O)CO` (stereo unspecified), the outcome in assay [18] was inactive.
As for `O=C(c1ccc(O)cc1)c1ccc(O)cc1O`, the compound was classed as inactive in [9], in assay [12], in assay [13], in assay [15], in assay [16] and in assay [17].
As for `CC(C)(C)c1ccc(OC(=O)c2ccccc2O)cc1`, the result in [5] and in assay [6] was inactive.
